Assay in all cases: DAPPL (digital affinity profiling via proximity ligation, sequencing); 10 mM Tris-HCl pH 7.5, 50 mM NaCl, 1 mM DTT, 4% glycerol, room temperature, 30 min; GST-TFs on glutathione beads, 16-mer random dsDNA library, 0.1% formaldehyde crosslink after washing; high values mean tight binding
Details in all cases: protein: recombinant; tags: N-terminal GST; dsDNA, one strand shown

One assay concerns the target T1, ERF (Homo sapiens, UniProt P50548 1-548).
T1 sequence: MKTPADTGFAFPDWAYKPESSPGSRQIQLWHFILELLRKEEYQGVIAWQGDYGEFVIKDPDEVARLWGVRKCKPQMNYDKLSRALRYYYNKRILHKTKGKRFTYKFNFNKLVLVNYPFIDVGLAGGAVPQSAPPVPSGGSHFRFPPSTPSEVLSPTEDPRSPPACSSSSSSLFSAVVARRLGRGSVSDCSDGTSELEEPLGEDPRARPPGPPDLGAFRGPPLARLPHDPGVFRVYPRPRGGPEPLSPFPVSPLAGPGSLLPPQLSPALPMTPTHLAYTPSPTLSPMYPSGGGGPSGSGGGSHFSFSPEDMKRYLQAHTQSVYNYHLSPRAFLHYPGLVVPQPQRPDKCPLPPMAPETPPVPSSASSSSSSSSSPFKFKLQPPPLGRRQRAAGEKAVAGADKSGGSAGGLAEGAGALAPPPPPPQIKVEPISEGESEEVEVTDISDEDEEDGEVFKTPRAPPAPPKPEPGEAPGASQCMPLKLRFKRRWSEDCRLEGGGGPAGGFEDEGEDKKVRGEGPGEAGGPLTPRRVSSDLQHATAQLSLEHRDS
In a few lines:
(§1)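 Binding signal is given per hexamer as its read frequency for a factor divided by its frequency in the tag-only sample. GST-fused human transcription factors were expressed in yeast, captured on glutathione beads, barcoded with DNA and pooled with that sample, then incubated with 200 nmole of a 16-mer random double-stranded DNA library in Tris/NaCl/DTT/glycerol buffer for 30 min at room temperature. The pools were then washed, crosslinked, proximity-ligated, amplified by PCR and sequenced on an Illumina NextSeq500.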

Another assay addresses T2, ETV3L (Homo sapiens, UniProt Q6ZN32 1-361).
T2 sequence: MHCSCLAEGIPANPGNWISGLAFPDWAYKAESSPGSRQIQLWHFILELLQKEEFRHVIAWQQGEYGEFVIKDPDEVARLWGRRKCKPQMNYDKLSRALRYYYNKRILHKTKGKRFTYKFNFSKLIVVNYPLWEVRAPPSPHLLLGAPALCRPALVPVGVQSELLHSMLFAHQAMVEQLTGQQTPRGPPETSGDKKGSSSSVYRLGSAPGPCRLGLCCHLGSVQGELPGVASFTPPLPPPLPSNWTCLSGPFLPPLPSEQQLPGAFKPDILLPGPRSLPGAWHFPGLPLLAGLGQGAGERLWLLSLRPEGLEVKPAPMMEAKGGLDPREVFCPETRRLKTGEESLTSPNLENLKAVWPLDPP
In a few lines:
as §1

The next assay deals with T3, ETS2 (Homo sapiens, UniProt P15036 1-469).
T3 sequence: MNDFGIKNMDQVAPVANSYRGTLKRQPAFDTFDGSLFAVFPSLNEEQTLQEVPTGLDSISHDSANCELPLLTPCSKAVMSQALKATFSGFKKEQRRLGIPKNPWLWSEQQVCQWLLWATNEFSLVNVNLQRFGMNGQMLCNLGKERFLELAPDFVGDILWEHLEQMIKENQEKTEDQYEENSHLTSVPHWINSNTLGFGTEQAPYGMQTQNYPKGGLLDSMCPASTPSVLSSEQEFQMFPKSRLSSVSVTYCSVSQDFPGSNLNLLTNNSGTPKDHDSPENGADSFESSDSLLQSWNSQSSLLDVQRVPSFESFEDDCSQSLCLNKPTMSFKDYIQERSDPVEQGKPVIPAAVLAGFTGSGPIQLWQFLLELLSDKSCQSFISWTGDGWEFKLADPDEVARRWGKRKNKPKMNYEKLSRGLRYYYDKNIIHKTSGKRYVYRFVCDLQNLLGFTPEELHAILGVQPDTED
In a few lines:
as §1

A further assay has as its target T4, SPDEF (Homo sapiens, UniProt O95238 1-335).
T4 sequence: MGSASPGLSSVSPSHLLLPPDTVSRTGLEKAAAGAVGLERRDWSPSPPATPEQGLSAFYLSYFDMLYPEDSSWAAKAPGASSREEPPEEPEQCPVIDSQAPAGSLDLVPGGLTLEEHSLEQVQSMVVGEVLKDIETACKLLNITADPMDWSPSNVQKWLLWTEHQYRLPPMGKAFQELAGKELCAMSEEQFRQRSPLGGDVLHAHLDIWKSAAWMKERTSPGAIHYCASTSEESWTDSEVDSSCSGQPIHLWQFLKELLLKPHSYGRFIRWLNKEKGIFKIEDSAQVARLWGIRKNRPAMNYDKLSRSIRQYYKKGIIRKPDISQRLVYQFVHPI
In a few lines: as §1

A further assay addresses T5, ETV7 (Homo sapiens, UniProt Q9Y603 1-341).
T5 sequence: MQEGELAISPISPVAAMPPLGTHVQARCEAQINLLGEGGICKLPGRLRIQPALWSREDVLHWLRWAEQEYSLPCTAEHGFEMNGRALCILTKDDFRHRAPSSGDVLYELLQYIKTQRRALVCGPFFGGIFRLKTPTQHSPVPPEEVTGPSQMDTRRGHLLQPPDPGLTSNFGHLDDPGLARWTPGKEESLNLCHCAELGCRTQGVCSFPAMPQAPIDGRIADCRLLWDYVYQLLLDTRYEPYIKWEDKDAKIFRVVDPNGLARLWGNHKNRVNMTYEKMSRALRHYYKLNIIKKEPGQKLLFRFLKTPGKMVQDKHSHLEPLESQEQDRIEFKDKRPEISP
In a few lines: as §1

For another assay, the target named is T6, ELF5 (Homo sapiens, UniProt Q9UKW6-2 1-255).
T6 sequence: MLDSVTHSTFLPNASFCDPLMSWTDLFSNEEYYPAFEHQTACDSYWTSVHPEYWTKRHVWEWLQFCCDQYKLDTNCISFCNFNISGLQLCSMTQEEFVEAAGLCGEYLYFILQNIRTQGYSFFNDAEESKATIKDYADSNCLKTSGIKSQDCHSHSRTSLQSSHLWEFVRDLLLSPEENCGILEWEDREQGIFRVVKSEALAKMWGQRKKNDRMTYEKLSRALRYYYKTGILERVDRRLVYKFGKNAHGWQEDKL
In short, it runs like this:
as §1

Another assay has as its target T7, ETV3 (Homo sapiens, UniProt P41162-2 1-143).
T7 sequence: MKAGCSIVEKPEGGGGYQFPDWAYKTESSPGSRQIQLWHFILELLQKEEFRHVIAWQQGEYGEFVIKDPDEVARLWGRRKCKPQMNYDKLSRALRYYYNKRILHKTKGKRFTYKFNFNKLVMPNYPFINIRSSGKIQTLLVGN
In a few lines: as §1

Another assay has as its target ETV6 (Homo sapiens, UniProt P41212 1-452). In a few lines: as §1

ETV6, sequence (P41212 whole entry): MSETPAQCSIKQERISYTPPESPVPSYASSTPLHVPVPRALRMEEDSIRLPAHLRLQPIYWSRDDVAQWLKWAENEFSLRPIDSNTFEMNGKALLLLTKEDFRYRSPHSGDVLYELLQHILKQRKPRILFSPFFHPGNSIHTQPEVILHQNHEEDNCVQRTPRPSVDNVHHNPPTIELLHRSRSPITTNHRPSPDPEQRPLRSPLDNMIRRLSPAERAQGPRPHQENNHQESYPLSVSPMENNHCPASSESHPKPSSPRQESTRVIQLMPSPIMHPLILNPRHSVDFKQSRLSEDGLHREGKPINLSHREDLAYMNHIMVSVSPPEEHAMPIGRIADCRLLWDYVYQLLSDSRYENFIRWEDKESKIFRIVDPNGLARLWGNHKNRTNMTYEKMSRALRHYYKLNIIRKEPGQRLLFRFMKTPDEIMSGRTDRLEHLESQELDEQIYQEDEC

Take TCAACT: the binding signal with ERF was 1.31 fold enrichment (6-mer frequency, TF over GST control); with ETV3L, 1.32 fold enrichment (6-mer frequency, TF over GST control); with ETS2, 1.34 fold enrichment (6-mer frequency, TF over GST control); with SPDEF, 1.27 fold enrichment (6-mer frequency, TF over GST control); in the assay with ETV7, 1.12 fold enrichment (6-mer frequency, TF over GST control); in the assay with ELF5 it was 1.24 fold enrichment (6-mer frequency, TF over GST control). Besides, the binding signal in the assay with ETV3 is 1.31 fold enrichment (6-mer frequency, TF over GST control); in the assay with ETV6, 1.33 fold enrichment (6-mer frequency, TF over GST control).

For CATCCC, the binding signal with ERF is 1.2 fold enrichment (6-mer frequency, TF over GST control); with ETV3L, 1.26 fold enrichment (6-mer frequency, TF over GST control); in the assay with ETS2, 1.33 fold enrichment (6-mer frequency, TF over GST control); in the assay with SPDEF, 1.47 fold enrichment (6-mer frequency, TF over GST control); with ETV7, 1.2 fold enrichment (6-mer frequency, TF over GST control); in the assay with ELF5, 1.44 fold enrichment (6-mer frequency, TF over GST control). Besides, the binding signal with ETV3 is 1.16 fold enrichment (6-mer frequency, TF over GST control); with ETV6 it was 1.24 fold enrichment (6-mer frequency, TF over GST control).

For TATCCT, the binding signal in the assay with ERF is 1.67 fold enrichment (6-mer frequency, TF over GST control); with ETV3L, 1.82 fold enrichment (6-mer frequency, TF over GST control); with ETS2, 1.81 fold enrichment (6-mer frequency, TF over GST control); with SPDEF it was 2.67 fold enrichment (6-mer frequency, TF over GST control); with ETV7 it was 1.67 fold enrichment (6-mer frequency, TF over GST control); with ELF5 it was 2.65 fold enrichment (6-mer frequency, TF over GST control). In addition, the binding signal with ETV3 was 1.8 fold enrichment (6-mer frequency, TF over GST control); in the assay with ETV6, 1.82 fold enrichment (6-mer frequency, TF over GST control).

ATTACA: the binding signal with ERF was 1.16 fold enrichment (6-mer frequency, TF over GST control); with ETV3L, 1.1 fold enrichment (6-mer frequency, TF over GST control); in the assay with ETS2 it was 1.11 fold enrichment (6-mer frequency, TF over GST control); with SPDEF it was 1.18 fold enrichment (6-mer frequency, TF over GST control); with ETV7, 1.08 fold enrichment (6-mer frequency, TF over GST control); with ELF5 it was 1.08 fold enrichment (6-mer frequency, TF over GST control). Besides, the binding signal was 1.04 fold enrichment (6-mer frequency, TF over GST control) in the assay with ETV3 and 1.15 fold enrichment (6-mer frequency, TF over GST control) with ETV6.

As for ATGATG, the binding signal in the assay with ERF was 1.27 fold enrichment (6-mer frequency, TF over GST control); with ETV3L it was 1.41 fold enrichment (6-mer frequency, TF over GST control); with ETS2, 1.27 fold enrichment (6-mer frequency, TF over GST control); in the assay with SPDEF it was 1.22 fold enrichment (6-mer frequency, TF over GST control); with ETV7, 1.43 fold enrichment (6-mer frequency, TF over GST control); with ELF5 it was 1.25 fold enrichment (6-mer frequency, TF over GST control). The binding signal is 1.43 fold enrichment (6-mer frequency, TF over GST control) with ETV3 and 1.38 fold enrichment (6-mer frequency, TF over GST control) in the assay with ETV6.

On to CTAATT, for which the binding signal was 1.27 fold enrichment (6-mer frequency, TF over GST control) with ERF; 1.23 fold enrichment (6-mer frequency, TF over GST control) with ETV3L; 1.37 fold enrichment (6-mer frequency, TF over GST control) in the assay with ETS2; 1.17 fold enrichment (6-mer frequency, TF over GST control) with SPDEF; 1.23 fold enrichment (6-mer frequency, TF over GST control) in the assay with ETV7; 1.22 fold enrichment (6-mer frequency, TF over GST control) with ELF5. In addition, the binding signal with ETV3 was 1.19 fold enrichment (6-mer frequency, TF over GST control); with ETV6 it was 1.33 fold enrichment (6-mer frequency, TF over GST control).

Take TGCTCG: the binding signal was 1.38 fold enrichment (6-mer frequency, TF over GST control) in the assay with ERF; 1.46 fold enrichment (6-mer frequency, TF over GST control) with ETV3L; 1.29 fold enrichment (6-mer frequency, TF over GST control) with ETS2; 1.07 fold enrichment (6-mer frequency, TF over GST control) with SPDEF; 1.18 fold enrichment (6-mer frequency, TF over GST control) with ETV7; 1.18 fold enrichment (6-mer frequency, TF over GST control) with ELF5. The binding signal with ETV3 is 1.3 fold enrichment (6-mer frequency, TF over GST control); with ETV6, 1.31 fold enrichment (6-mer frequency, TF over GST control).

As to CCTCGA, the binding signal in the assay with ERF is 1.28 fold enrichment (6-mer frequency, TF over GST control); with ETV3L, 1.35 fold enrichment (6-mer frequency, TF over GST control); with ETS2, 1.21 fold enrichment (6-mer frequency, TF over GST control); with SPDEF it was 1.23 fold enrichment (6-mer frequency, TF over GST control); with ETV7 it was 1.42 fold enrichment (6-mer frequency, TF over GST control); with ELF5, 1.34 fold enrichment (6-mer frequency, TF over GST control). Besides, the binding signal with ETV3 is 1.26 fold enrichment (6-mer frequency, TF over GST control); in the assay with ETV6 it was 1.29 fold enrichment (6-mer frequency, TF over GST control).

Consider TTAACC, for which the binding signal in the assay with ERF is 1.23 fold enrichment (6-mer frequency, TF over GST control); with ETV3L it was 1.32 fold enrichment (6-mer frequency, TF over GST control); with ETS2, 1.29 fold enrichment (6-mer frequency, TF over GST control); with SPDEF it was 1.35 fold enrichment (6-mer frequency, TF over GST control); in the assay with ETV7, 1.23 fold enrichment (6-mer frequency, TF over GST control); with ELF5, 1.28 fold enrichment (6-mer frequency, TF over GST control). Further, the binding signal in the assay with ETV3 is 1.38 fold enrichment (6-mer frequency, TF over GST control); in the assay with ETV6, 1.32 fold enrichment (6-mer frequency, TF over GST control).

For the origin of these results see paper PMC7862700, “An all-to-all approach to the identification of sequence-specific readers for epigenetic DNA modifications on cytosine”.
